The record followed here is PubChem BioAssay.

In assay [1] the target is PEG-3 (UniProt Q6IN02). In words: Peg3 promoter luciferase inhibitors, potency, dose response, cell-based, HeLa, CREF/GAPDH counter-screen panel (AID 624167). The following applies: CREF/GAPDH counter-screens; HeLa PEG-Prom luciferase reporter, overnight, run 1, dose range 1, at 100 µM (top of the series) unless noted.
For assay [2], the target named is PEG-3 (UniProt Q6IN02). Described as above. The following applies: CREF/GAPDH counter-screens; HeLa PEG-Prom luciferase reporter, overnight, run 2, dose range 1, at 100 µM (top of the series) unless noted.
Assay [3] has as its system Rat fibroblasts (CREF). The assay is described as above. The following applies: CREF/GAPDH counter-screens; run 1, dose range 1, at 100 µM (top of the series).
Assay [4] has as its system Rat fibroblasts (CREF). Described as above. The following applies: CREF/GAPDH counter-screens; run 2, dose range 1, at 100 µM (top of the series).
The target of assay [5] is Tumor necrosis factor receptor superfamily member 10B (Homo sapiens) (UniProt O14763). Put plainly: caspase-8 TRAIL sensitization, hit retest, confirmation, cell-based, NB7+caspase-8, with/without TRAIL, luminescence panel (AID 651596). The following applies: NB7 neuroblastoma + caspase-8, TRAIL sensitization, luminescence viability, with TRAIL, mean of runs, at 10 µM, stronger effect = higher value.
Tumor necrosis factor receptor superfamily member 10B (Homo sapiens), sequence (O14763 whole entry, looked up): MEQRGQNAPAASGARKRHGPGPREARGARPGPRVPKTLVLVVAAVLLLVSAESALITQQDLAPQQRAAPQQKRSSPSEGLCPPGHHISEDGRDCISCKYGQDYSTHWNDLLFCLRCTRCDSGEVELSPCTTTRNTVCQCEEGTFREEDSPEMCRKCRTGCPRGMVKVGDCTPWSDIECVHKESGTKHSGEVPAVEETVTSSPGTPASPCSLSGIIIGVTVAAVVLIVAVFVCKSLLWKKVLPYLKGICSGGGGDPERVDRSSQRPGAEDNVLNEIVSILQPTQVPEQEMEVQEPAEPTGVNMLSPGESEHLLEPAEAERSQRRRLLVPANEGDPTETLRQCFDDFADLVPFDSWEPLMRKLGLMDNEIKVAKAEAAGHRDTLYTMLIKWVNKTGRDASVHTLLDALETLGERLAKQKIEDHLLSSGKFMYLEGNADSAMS

Test in assay [6]: as above
The following applies: NB7 neuroblastoma + caspase-8, without TRAIL, luminescence viability, without TRAIL, mean of runs, at 10 µM.

A short description of assay [7]: inhibitors of PAF-induced NFkB signaling in CF airway cells, dose response, cell-based, uHTS hits, panel, cytotoxicity readout (AID 624344). The following applies: CF bronchial epithelial cells, PAF-induced NFkB reporter inhibition, with PAF, run 1; at 79 µM (top of the series) unless noted.
Test in assay [8]: as above
The following applies: CF bronchial epithelial cells, PAF-induced NFkB reporter inhibition, with PAF, run 2; at 79 µM (top of the series) unless noted.

PEG-3, sequence (Q6IN02 whole entry, looked up): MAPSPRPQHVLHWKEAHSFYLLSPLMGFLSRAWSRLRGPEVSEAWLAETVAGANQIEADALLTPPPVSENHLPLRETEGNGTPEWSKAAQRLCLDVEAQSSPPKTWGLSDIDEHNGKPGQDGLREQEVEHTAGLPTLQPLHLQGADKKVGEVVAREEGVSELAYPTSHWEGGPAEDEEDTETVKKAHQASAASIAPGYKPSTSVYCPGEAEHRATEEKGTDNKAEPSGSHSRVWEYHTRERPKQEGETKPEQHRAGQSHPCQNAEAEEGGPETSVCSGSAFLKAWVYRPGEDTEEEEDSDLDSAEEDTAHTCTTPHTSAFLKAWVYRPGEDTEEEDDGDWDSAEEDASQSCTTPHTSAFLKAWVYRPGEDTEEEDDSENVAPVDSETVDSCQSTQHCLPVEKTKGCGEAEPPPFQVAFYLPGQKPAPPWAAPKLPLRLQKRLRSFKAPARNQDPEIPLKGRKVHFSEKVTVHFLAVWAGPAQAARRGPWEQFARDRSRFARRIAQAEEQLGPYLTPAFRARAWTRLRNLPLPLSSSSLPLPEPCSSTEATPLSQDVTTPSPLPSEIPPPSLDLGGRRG

Consider `COC1CC(C)C(OC)c2cc(O)cc(c2O)NC(=O)C(C)=CC=CC(C)C(OC(N)=O)C(C)=CC(C)C1OC` (stereo not given), for which the inhibition in assay [1] came out at 94%; in assay [2], 100%; in assay [3], 97.1%; in assay [4], 98.6%.
With `Cc1ccccc1CNC(=O)C1CCCN(c2nnc(C)c3c(C)n(-c4ccccc4)nc23)C1` (stereo not given), the inhibition came to 99% in assay [1], 101% in assay [2], 98.3% in assay [3] and 99.4% in assay [4].
On the same counts, the results for `COc1cc(CNCCCN2CCOCC2)cc(Br)c1OCc1ccc(Cl)cc1` are 99.2%, 101%, 100% and 99.1%.
The like results for `O=C(/C=C/c1ccccc1)Nc1cccc(C(=O)O)c1` were, in that order, 99%, 97.4%, 96.8% and 95.7%.
The like results for `CCCOc1ccc2cc(-c3ccccn3)c(=O)oc2c1` were, in that order, 93.5%, 94.5%, 96.1% and 95.4%.
Turning to `CN(C)c1ccc(NC(=S)c2ccccn2)cc1`, the inhibition in assay [1] was 93.1%; in assay [2], 85.4%; in assay [3], 94.4%; in assay [4], 96.1%.
Take `COc1ccc(NC(=O)c2cc(-c3ccccn3)nc3ccccc23)cc1S(=O)(=O)N(C)C`: the inhibition in assay [1] was 56.4%; in assay [2], 61.2%; in assay [3] it was -4.8%; in assay [4], -6.75%.
`CCC(c1ccc(O)c(O)c1)C(CC)c1ccc(O)c(O)c1` (stereo not given): the inhibition in assay [1] worked out at 102%; in assay [2], 101%; in assay [3], 100%; in assay [4], 97.1%.
For `Cc1cc(C(=O)COC(=O)c2ccccc2O)c(C)n1Cc1cccs1`, the inhibition worked out at 88.8% in assay [1], 94.8% in assay [2], 94.6% in assay [3] and 87.5% in assay [4]. Also, the activity in assay [5] came to 95.7%; in assay [6], 95.5%.
`COc1cc(OC)c2cc(C(=O)N/N=C/c3ccccc3O)[nH]c2c1`: the inhibition in assay [1] came out at 95.8%; in assay [2], 95.1%; in assay [3] it was 67.5%; in assay [4], 65.2%.
As to `Cc1csc(NC(=O)c2cn3ccccc3n2)n1`, the inhibition in assay [1] is 99%; in assay [2], 99.7%; in assay [3], 99.8%; in assay [4], 99.8%. Moreover, the activity in assay [5] was determined as 89.6%; in assay [6], 89.8%.
As for `CN(C)c1ccc(C=c2c3ccccc3n3c2cc(-c2ccccc2)[n+]3C)cc1`, the inhibition in assay [1] was determined as 98.9%; in assay [2], 102%; in assay [3] it was 101%; in assay [4], 100%.
Regarding `CCOc1ccc(-c2ccc(SC)nn2)cc1`, the inhibition in assay [1] came to 95%; in assay [2] it was 92.5%; in assay [3] it was 97.5%; in assay [4], 98.9%. The activity in assay [5] is 95.2%; in assay [6], 95.1%.
For `O=c1c(Cl)c(N2CCCCC2)cnn1-c1nc2ccccc2[nH]1`, the inhibition turned out to be 96.7% in assay [1], 95% in assay [2], 100% in assay [3] and 100% in assay [4]. Further, the values for the activity in assay [5] and in assay [6] were 96.4% and 96.5%, respectively.
Regarding `C(=NNc1ccc2ccccc2n1)c1ccccn1`, the inhibition in assay [1] came to 99%; in assay [2], 102%; in assay [3], 99%; in assay [4], 99.3%. The activity in assay [5] was found to be 82.5%; in assay [6], 86%.
With `C=C1CC(COc2ccc3c(C)c(Cl)c(=O)oc3c2)(c2ccccc2)OC1=O` (stereo not given), the inhibition in assay [1] is 99.6%; in assay [2], 101%; in assay [3], 98.2%; in assay [4], 98%. Further, the activity came out at 97.8% in assay [5] and 99% in assay [6].
As to `CCN1C=CC(=C2C(=O)c3ccccc3C2=O)C=C1`, the inhibition in assay [1] was found to be 96.8%; in assay [2] it was 98.3%; in assay [3] it was 99.8%; in assay [4], 101%.
For `CC(=O)Nc1ccc(NC(=O)c2nc(S(=O)(=O)Cc3cccc(C)c3)ncc2Cl)cc1`, the inhibition is 102% in assay [1]; 97.4% in assay [2]; 100% in assay [3]; 100% in assay [4]; 76.1% in assay [7]; 85.4% in assay [8]. Moreover, the values for the activity in assay [5] and in assay [6] were 56.4% and 99.4%, respectively.
Take `COc1cccc(OC)c1C(=O)Nc1cc(C)nn1-c1nc2ccccc2[nH]1`: the inhibition is 37.6% in assay [1]; 65.1% in assay [2]; 2.09% in assay [3]; 12.6% in assay [4]; 111% in assay [7]; 101% in assay [8].
With `CCCCCCN1C=C/C(=C\C=C(C#N)C#N)c2ccccc21`, the inhibition turned out to be 54.3% in assay [1], 78.7% in assay [2], 43.7% in assay [3] and 89.7% in assay [4].
The like results for `CCOc1cccc(/C=N/NC(=S)Nc2cc(S(=O)(=O)N3CCOCC3)ccc2N2CCOCC2)c1O` were, in that order, 70.7%, 50.5%, 26.2% and 48.3%.
For `CN(C)c1ccc(Nc2nc(N)c3ccccc3n2)cc1`, the inhibition in assay [1] was determined as 97.9%; in assay [2], 99.2%; in assay [3], 97.2%; in assay [4], 98%. In addition, the activity in assay [5] was determined as 95.9%; in assay [6] it was 95.8%.
Regarding `COc1ccc(N(C(=O)CCl)C(C(=O)NC2CCCCC2)c2cccnc2)cc1` (stereo not given), the inhibition stood at 99.1% in assay [1], 102% in assay [2], 97.1% in assay [3] and 94.1% in assay [4]. Besides, the activity worked out at 99.5% in assay [5] and 98.7% in assay [6].
In the case of `COc1cc(SC)ccc1C(=O)Nc1nc2ccccc2[nH]1`, the inhibition in assay [1] turned out to be 99.2%; in assay [2], 101%; in assay [3], 96.9%; in assay [4], 97.9%. In addition, the activity in assay [5] and in assay [6] was 99% each time.
Consider `CC(C)CCCCCCCCCCCCC(=O)NCC(=O)NC1C(O)C(O)C(Nc2ncnc3nc[nH]c23)OC1C(O)CO` (stereo not given), for which the inhibition in assay [1] turned out to be 102%; in assay [2], 98.2%; in assay [3] it was 99.5%; in assay [4], 9.65%.
The like results for `Cc1ccc(-n2[nH]c(=O)c(-c3ccccn3)c2C)cc1` were, in that order, 94.8%, 90.3%, 86.5% and 87.2%.
The like results for `Cc1cc(C)c2sc(NNC(=O)c3ccc(S(=O)(=O)N4CCc5ccccc5C4)cc3)nc2c1` were, in that order, 84.2%, 94.7%, 53.3% and 25.5%.
As to `Cc1ccc(-c2nc(-c3ccccn3)no2)cc1`, the inhibition came to 99.3% in assay [1], 96% in assay [2], 100% in assay [3] and 99.7% in assay [4]. In addition, the activity in assay [5] is 96.8%; in assay [6] it was 96.3%.
Regarding `O=C(Nc1ccccn1)c1cc2ccccc2o1`, the inhibition in assay [1] amounted to 82.3%; in assay [2] it was 96.6%; in assay [3], 99.4%; in assay [4] it was 98.8%. The activity was determined as 90.3% in assay [5] and 89.6% in assay [6].
Consider `COC(CNC(=O)c1ccc2c3c(onc13)-c1ccccc1C2=O)OC`, for which the inhibition in assay [1] worked out at 102%; in assay [2] it was 102%; in assay [3], 98.9%; in assay [4], 100%.
For `Cc1cc(/C=N/Nc2ncnc(N)c2[N+](=O)[O-])c(C)n1-c1ccccc1`, the inhibition is 93.6% in assay [1], 87% in assay [2], 91.1% in assay [3] and 93.5% in assay [4].
On the same counts, the results for `CS(=O)(=O)c1ccc(-c2cn3cc(C(=O)O)ccc3n2)cc1` are 82.1%, 57.2%, 71% and 66.8%.
For `COCCn1c(C)cc(C(=O)COC(=O)c2cccc(O)c2)c1C`, the inhibition in assay [1] came to 89.5%; in assay [2] it was 91.3%; in assay [3] it was 98.3%; in assay [4], 97.1%. Also, the activity in assay [5] worked out at 86.2%; in assay [6] it was 87.7%.
Turning to `O=C(O)c1ccc(CN2C(=O)c3cccc4c([N+](=O)[O-])ccc(c34)C2=O)cc1`, the inhibition in assay [1] was 99%; in assay [2], 100%; in assay [3] it was 71.3%; in assay [4] it was 98.6%.
As to `COc1ccccc1CNCC(O)Cn1c2ccccc2c2ccccc21` (stereo not given), the inhibition was 102% in assay [1], 98.7% in assay [2], 99.2% in assay [3] and 98.9% in assay [4].
